The source of these data is ChEMBL document CHEMBL1157539, “Thousands of chemical starting points for antimalarial lead identification” (Nature, 2010).

In all, about 13,000 compounds were measured (“IFI”: median about 4, highest 2% from about 17 on). Only a selection was taken, and the highest values are over-represented in it overall.

The nature of this assay: GSK_TCMDC: Inhibition Frequency Index (IFI). The number of non-kinase HTS assays where a compound showed > 50 % inhibition, expressed as a percentage of the number of such assays in which the compound was tested. The format is functional.
With `Cc1cc(=O)[nH]c(-n2nc(C)cc2NC(=O)C2(c3ccc(Cl)cc3)CCCC2)n1`, the IFI came out at 19.2%. To `COc1cc2cc(C(=O)Nc3ccccc3)c(N)nc2cc1OC` belongs 1.28%; to `CCCCNc1c(C(=O)OCC)c(C)nc2c1[nH]c1ccccc12`, 2.17%; to `Cc1cccc(-c2nn(-c3ccccc3)c3[nH]c(=O)c(CN4CCSCC4)cc23)c1`, 1.82%.

On to `Oc1ccc(CCNc2nc(NCc3ccccc3-c3cccc(Cl)c3)nc(N3CCNCC3)n2)cc1`, for which the IFI came to 15.4%. Compound `CN1CCC(NCc2cccc(-c3nn(C)c4nc(NC5CCCC5)ncc34)c2)CC1` came in with an IFI of 9.09%. In the case of `CC1(C)N=C(N)N=C(N)N1OCCCc1ccccc1`, the IFI was found to be 4.35%. In turn, `Oc1c(CN2CCC(Cc3ccccc3)CC2)cc(Cl)c2cccnc12` displayed an IFI of 18.8%. Regarding `CCn1c(-c2nonc2N)nc2c(-c3ccc(CO)o3)ncc(OCCCN)c21`, the IFI was found to be 15.4%.

Take `Nc1c2c(nc3cc(NC(=O)c4ccc([N+](=O)[O-])cc4)ccc13)CCCC2`: the IFI came to 0%. The compound `CCC(C)(C)c1ccc(S(=O)(=O)Nc2ccc(Cl)c(OCCN3CCCCC3)c2)cc1` had an IFI of 43.1%. On to `COc1cc(NCCCNCc2cn(S(=O)(=O)c3ccccc3)c3ccccc23)nc2ccccc12`, for which the IFI came out at 8.96%. `Cc1cc(NC2CCCC2)nc(Nc2ccc(F)cc2)n1` returned an IFI of 9.09%. With `Oc1ccc(CCNc2nc(NCCOc3ccccc3-c3ccccc3)nc(N3CCNCC3)n2)cc1`, the IFI is 20%. The figure for `Cc1cc(=NN=Cc2ccccc2F)c2cc(F)ccc2[nH]1` is 0%; for `CCCCNc1cc(C)nc(NCc2ccccc2)n1` it is 9.72%. Compound `CCn1c(-c2nonc2N)nc2c(Cl)ncc(O[C@H](CCN)c3ccccc3F)c21` displayed an IFI of 23.1%. The figure for `Cc1c(Cn2nc(Cl)c(N3CCNCC3)cc2=O)cccc1NC(=O)Nc1ccc(-c2ccccc2)cc1` is 10.8%; for `Cc1cccc2nc(-c3ccc(-c4ccc(NC(=O)Nc5ccc(Cl)cc5)cc4)cc3)[nH]c12` it is 4%; for `CN1CCCN(c2ccnc3cc4c(cc23)N(C(=O)c2ccc(Cl)cc2Cl)CC4)CC1` it is 0.72%.

For the compound `O=C(Nc1ccc([N+](=O)[O-])cc1Cl)c1cc(Br)cc(Cc2ccccc2)c1O`, the IFI is 16.2%. For the compound `CN(C)/C(=N/C(=N)Nc1ccc(Cl)cc1)NCCCCCCN/C(=N\C(=N)Nc1ccc(Cl)cc1)N(C)C`, the IFI turned out to be 8.89%. On to `O=C(Nc1ccc(Cl)cc1C(=O)Nc1cccc(F)c1)c1ccc([N+](=O)[O-])cc1`, for which the IFI turned out to be 1.43%. On to `Cc1cc(N[C@@H](Cc2ccccc2)C(=O)NCc2cccc(F)c2)nc(NCCCOC(C)C)n1`, for which the IFI stood at 18.2%. In the case of `Cc1ccc(Nc2nccc(Nc3ccc4c(c3)nc(Nc3cc(C(C)(C)C)on3)n4C)n2)cc1S(C)(=O)=O`, the IFI amounted to 7.63%. To `Cc1[nH]c(C)c(-c2ccc(OCc3cc(C(F)(F)F)cc(C(F)(F)F)c3)nc2)c(=O)c1Br` belongs 5.36%. Take `COc1ccccc1NC(=O)Nc1cccc(-c2cccc(-c3nc4cccc(C)c4[nH]3)c2)c1`: the IFI worked out at 3.03%.

`CC(=O)Oc1c(Cl)c(C)nc(C)c1-c1ccc(Oc2ccc(OC(F)(F)F)cc2)cc1`: the IFI stood at 6.35%. The figure for `CC1(C)C(=O)N=C2C1=C(O)C(=O)c1ccccc12` is 17.2%. The figure for `Cc1ccc(C(=O)Nc2ccc(Nc3ccnc4cc(-c5ccccn5)ccc34)cc2O)cc1` is 10.3%; for `O=C(Nc1ccccc1Cc1ccccc1)c1ccccc1C(F)(F)F` it is 0.78%. For `N=C(N)Nc1ccc(OCCCCCOc2ccc(NC(=N)N)cc2)cc1`, the IFI turned out to be 3.13%.

On to `CC(C)(C(=O)Nc1ccc(C2CCC(NCC3CC3)CC2)c(Cl)c1)c1ccc(C(F)(F)F)cc1` (configuration not stated), for which the IFI was 25%. To `CC(C)COc1ccc(Cl)cc1Cc1ccc(-c2nc3ccc(F)c(F)c3[nH]2)o1` belongs 11.3%. For the compound `O=C(CNCC1CCCCC1)Nc1cc(C(F)(F)F)ccc1Cl`, the IFI was 4.23%. On to `O=C(Nc1ccc(F)c(C(F)(F)F)c1)N[C@H]1CCN(CCCCCNC(=O)C2CC2c2ccc(Cl)c(Cl)c2)C1` (some centres not stated), for which the IFI came to 15.9%. To `Cc1cc(N2CC=CCC2)nc(NC(=N)Nc2ccc(Cl)cc2)n1` belongs 4.29%.

With `COc1ccc(CNC(=O)c2cnc3c(O)cccc3c2Nc2cccc(NC(=O)c3ccc(F)cc3)c2)cc1`, the IFI was found to be 6.98%. To `FC(F)(F)COc1ccc2ccccc2c1CCNCCCCNCCc1c(OCC(F)(F)F)ccc2ccccc12` belongs 23.4%; to `COc1cc2nccc(Nc3ccc(OCc4ccc(NC(C)=O)cc4)cc3)c2cc1OC`, 5.84%; to `Cc1nc(-c2cccc(Nc3nccc(NCC(O)c4cccc(C(F)(F)F)c4)n3)c2)cs1` (configuration not stated), 11%. Regarding `COc1ccc(S(=O)(=O)Nc2ccc(C(=O)NCc3ccc(C(F)(F)F)cc3)cc2)cc1N1CCN(CC2CC2)CC1`, the IFI is 20%.

Take `Oc1ccc(-c2cc(COc3ccccc3C(F)(F)F)c(C3=CCNCC3)cc2COc2ccccc2C(F)(F)F)cc1`: the IFI is 17.3%. The figure for `Cc1cccc2nc(-c3ccc(-c4ccc(NC(=O)C5CCN(C)CC5)cc4)cc3)[nH]c12` is 4.24%; for `COc1cc(CNCCCCCCNCc2cc(OC)c(OC)c3ccccc23)c2ccccc2c1OC` it is 7.41%; for `COc1ccc2ccccc2c1CNCCCCCCNCc1c(OC)ccc2ccccc12` it is 9.93%. As for `O=C(Nc1ccc(C(F)(F)F)cc1)c1cc(Cl)cc2nc(C(F)(F)F)[nH]c12`, the IFI was 23.4%. To `COc1ccc(Nc2c3ccc(Cl)cc3nc3ccc(OC)cc23)cc1` belongs 5.11%; to `CC(C)(C)c1ccc(NC(=O)c2cccc(CN3CCCN(Cc4cccc(Cl)c4)CC3)c2)cc1`, 7.86%. The figure for `CCn1c(-c2nonc2N)nc2c(-c3cccc(NC(=O)NC45CC6CC(CC(C6)C4)C5)c3)ncc(OCCCN)c21` is 16.7%. `Oc1ccc(CCNc2nc(NCc3ccccc3-c3ccccc3)nc(N3CCCNCC3)n2)cc1` gave an IFI of 18.2%. `Cc1cc(N[C@@H](Cc2ccccc2)C(=O)NCCOc2ccccc2)nc(NCCc2ccccc2)n1` had an IFI of 16.3%. The figure for `Cc1ccccc1Nc1nc(Nc2ccccc2)c2ccccc2n1` is 3.65%; for `COc1ccc2nc3cc(Cl)ccc3c(Nc3ccc(O)c(CNC(C)C)c3)c2c1` it is 7.64%. To `CC(C)C[C@H](Nc1ccnc(NCC2CCCCC2)n1)C(=O)NCCc1ccccc1` belongs 8.89%; to `COc1ccc(NC(=O)Nc2ccc(C)c(-c3ccc(C(=O)NCCN4CCCC4)cc3)c2)cc1`, 0%; to `Oc1ccc(CCNc2nc(NCc3ccccc3-c3ccc(F)cc3)nc(N3CCNCC3)n2)cc1`, 13.6%. `COc1ccc(CNC2CCN(C)CC2)cc1-c1cccc(S(=O)(=O)NCc2ccccc2)c1`: the IFI is 11%. To `CCOc1c(CNCCCCCCNCc2ccc3ccccc3c2OCC)ccc2ccccc12` belongs 22%. The figure for `c1ccc2c(NCCCCCCNc3ccnc4ccccc34)ccnc2c1` is 4.55%; for `CCN(CC)CCNC(=O)c1ccc(NC(=O)c2oc3c(Cl)cccc3c2C)cc1` it is 4.76%. To `CN1CCCC(CN2CCN(Cc3cccc(-c4ccc(-c5nc6ccccc6[nH]5)s4)c3)CC2)C1` (configuration not stated) belongs 5.63%.

Consider `CC(C)(C)c1ccc(C(=O)NC2CCC(CCN3CCc4ccc(S(C)(=O)=O)cc4CC3)CC2)cc1C(F)(F)F` (configuration not stated), for which the IFI came to 21.6%.

In the case of `O=C(Nc1cc(F)cc(F)c1)N[C@H]1CCN(CCCCCNC(=O)C2CC2c2ccc(Cl)c(Cl)c2)C1` (some centres not stated), the IFI was 13.6%. In turn, `COc1cc(NCCCCCNc2cc(Cl)nc3ccccc23)nc2ccccc12` yielded an IFI of 15.8%. In the case of `N#Cc1cccc(C(=O)Nc2cccc(-c3ccc(C(=O)Nc4cccnc4)cc3)c2)c1`, the IFI was 7.46%. `C[C@H](Cc1ccc(OCCCCCOc2ccc(C[C@@H](C)NC[C@H](O)c3cccc(Cl)c3)cc2)cc1)NC[C@H](O)c1cccc(Cl)c1` had an IFI of 20.9%.
